Test results taken from PubChem BioAssay (Tox21).
Records with an inconclusive call do not appear. Activity calls are given as the source filed them. Calls follow the shape of the dose curve; as a rule, active = well fitted curve in the direction sought with a large enough effect in the repeat runs; inconclusive = weak or mixed curves; inactive = no such curve, though single readings can be large; an effect the other way counts as inactive or inconclusive.

Columns and labels:
[1] = target: Cytochrome P450 2D6 (Homo sapiens) (UniProt P10635); assay: Cytochrome P450 Family 2 Subfamily D Member 6 (CYP2D6) small molecule antagonists: luciferase reporter qHTS assay (AID 1671196); also: nearly all actives have a fitted effect of over 50% in size; also: potency is read from the fitted curve at half-maximal effect; as to activity change, negative = inhibition: series mostly up to about 120 µM
In short: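 Chemicals tested for interference with CYP2D6 activity; proluciferin substrate, NADPH regeneration, 1 h at room temperature, luminescent detection.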

[2] = target: Cytochrome P450 2C19 (Homo sapiens) (UniProt P33261); assay: Cytochrome P450 Family 2 Subfamily C Member 19 (CYP2C19) small molecule antagonists: luciferase reporter qHTS assay (AID 1671197); also: nearly all actives have a fitted effect of over 65% in size; also: potency is read from the fitted curve at half-maximal effect; as to activity change, negative = inhibition: series mostly up to about 120 µM
In short: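 Inhibition of CYP2C19 was scored from loss of luminescence in a P450-Glo proluciferin substrate assay, NADPH-started and run 1 h at 37C, with ketoconazole as positive control.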

[3] = target: Cytochrome P450 2C9 (Homo sapiens) (UniProt P11712); assay: Cytochrome P450 Family 2 Subfamily C Member 9 (CYP2C9) small molecule antagonists: luciferase reporter qHTS assay (AID 1671198); also: nearly all actives have a fitted effect of over 50% in size; also: potency is read from the fitted curve at half-maximal effect; as to activity change, negative = inhibition: series mostly up to about 120 µM
In short: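 CYP2C9 activity was measured with a P450-Glo proluciferin substrate. Enzyme–substrate mix was held with compound for 10 min at room temperature, then NADPH regeneration solution was added for 1 h at 37C. Luciferin product was read as luminescence.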

[4] = target: Voltage-gated inwardly rectifying potassium channel KCNH2 (Homo sapiens) (UniProt Q12809); assay: Human Ether-a-go-go-Related Gene (hERG) channel small molecule antagonists: fluorescence cell-based qHTS assay (AID 1671200);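 also: hERG-expressing U2OS cells given a thallium stimulus after FluxOR II dye loading; series mostly up to about 77 µM; nearly all actives have a fitted effect of over 50% in size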
In short: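 Thallium served as the potassium surrogate; its influx into dye-loaded U2OS cells carrying the channel was measured by fluorescence over 2 min.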

[5] = target: Cytochrome P450 3A4 (Homo sapiens) (UniProt P08684); assay: Cytochrome P450 Family 3 Subfamily A Member 4 (CYP3A4) small molecule antagonists: luciferase reporter qHTS assay (AID 1671201); also: nearly all actives have a fitted effect of over 50% in size; also: potency is read from the fitted curve at half-maximal effect; as to activity change, negative = inhibition: series mostly up to about 120 µM
In short: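 Relative luminescence units after 20 min with luciferin detection reagent served as read-out. Beforehand, CYP3A4 turned over a proluciferin substrate for 1 h at room temperature with NADPH regeneration, following 10 min compound preincubation.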

[6] = target: Cytochrome P450 1A2 (Homo sapiens) (UniProt P05177); assay: Cytochrome P450 Family 1 Subfamily A Member 2 (CYP1A2) small molecule antagonists: luciferase reporter qHTS assay (AID 1671199)
In short: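 Read-out is luminescence from luciferin detection reagent (20 min) proportional to CYP1A2 activity; compounds in DMSO preincubated 10 min with enzyme and proluciferin substrate, then NADPH regeneration solution, 1 h, room temperature.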
% is scaled to controls: 0 for no effect and ±100 for the full control effect.

Sequence of Voltage-gated inwardly rectifying potassium channel KCNH2 (Homo sapiens) (Q12809 whole entry, looked up): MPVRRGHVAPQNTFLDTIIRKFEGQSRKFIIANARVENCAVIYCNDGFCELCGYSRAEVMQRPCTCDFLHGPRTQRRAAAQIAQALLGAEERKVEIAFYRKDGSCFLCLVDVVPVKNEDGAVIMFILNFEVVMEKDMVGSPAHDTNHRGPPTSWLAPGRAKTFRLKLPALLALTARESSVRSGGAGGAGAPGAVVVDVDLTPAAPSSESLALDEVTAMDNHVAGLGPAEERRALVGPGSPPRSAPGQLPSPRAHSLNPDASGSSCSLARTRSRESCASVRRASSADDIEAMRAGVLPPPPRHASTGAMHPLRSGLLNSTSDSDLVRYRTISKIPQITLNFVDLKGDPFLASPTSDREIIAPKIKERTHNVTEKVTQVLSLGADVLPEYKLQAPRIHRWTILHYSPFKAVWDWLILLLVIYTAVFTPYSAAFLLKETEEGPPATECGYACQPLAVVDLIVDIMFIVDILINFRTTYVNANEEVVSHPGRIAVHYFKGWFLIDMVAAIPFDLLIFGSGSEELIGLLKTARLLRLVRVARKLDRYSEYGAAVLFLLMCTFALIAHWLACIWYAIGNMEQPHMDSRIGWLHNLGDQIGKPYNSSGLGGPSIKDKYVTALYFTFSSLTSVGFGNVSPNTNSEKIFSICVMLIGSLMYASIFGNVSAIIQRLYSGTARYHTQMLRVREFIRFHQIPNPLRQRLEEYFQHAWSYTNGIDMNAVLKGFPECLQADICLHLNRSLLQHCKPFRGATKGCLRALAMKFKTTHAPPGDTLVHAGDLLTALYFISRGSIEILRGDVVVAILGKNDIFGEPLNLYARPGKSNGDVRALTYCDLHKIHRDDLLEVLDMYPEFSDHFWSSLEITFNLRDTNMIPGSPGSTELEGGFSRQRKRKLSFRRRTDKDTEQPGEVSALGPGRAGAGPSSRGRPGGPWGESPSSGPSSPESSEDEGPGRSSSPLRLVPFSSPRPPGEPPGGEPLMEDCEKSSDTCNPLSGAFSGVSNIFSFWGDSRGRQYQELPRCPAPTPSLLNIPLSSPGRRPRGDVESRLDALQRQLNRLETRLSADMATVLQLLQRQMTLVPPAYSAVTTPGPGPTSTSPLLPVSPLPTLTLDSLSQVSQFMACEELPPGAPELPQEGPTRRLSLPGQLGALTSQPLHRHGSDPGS
Sequence of Cytochrome P450 2D6 (Homo sapiens) (P10635 whole entry, looked up): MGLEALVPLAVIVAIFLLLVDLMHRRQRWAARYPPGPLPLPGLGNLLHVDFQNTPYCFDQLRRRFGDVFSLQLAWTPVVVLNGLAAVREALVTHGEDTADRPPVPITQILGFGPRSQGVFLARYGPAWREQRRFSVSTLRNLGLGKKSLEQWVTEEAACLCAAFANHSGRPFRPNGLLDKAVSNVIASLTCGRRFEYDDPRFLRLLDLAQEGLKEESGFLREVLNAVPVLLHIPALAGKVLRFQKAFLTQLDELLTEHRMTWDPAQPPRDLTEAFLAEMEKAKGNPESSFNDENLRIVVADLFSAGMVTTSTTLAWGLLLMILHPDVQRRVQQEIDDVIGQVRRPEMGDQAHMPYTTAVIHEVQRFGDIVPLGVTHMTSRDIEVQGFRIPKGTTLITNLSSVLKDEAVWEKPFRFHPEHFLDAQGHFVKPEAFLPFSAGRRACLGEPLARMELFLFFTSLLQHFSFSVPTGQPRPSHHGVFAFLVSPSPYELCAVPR
Sequence of Cytochrome P450 2C9 (Homo sapiens) (P11712 whole entry, looked up): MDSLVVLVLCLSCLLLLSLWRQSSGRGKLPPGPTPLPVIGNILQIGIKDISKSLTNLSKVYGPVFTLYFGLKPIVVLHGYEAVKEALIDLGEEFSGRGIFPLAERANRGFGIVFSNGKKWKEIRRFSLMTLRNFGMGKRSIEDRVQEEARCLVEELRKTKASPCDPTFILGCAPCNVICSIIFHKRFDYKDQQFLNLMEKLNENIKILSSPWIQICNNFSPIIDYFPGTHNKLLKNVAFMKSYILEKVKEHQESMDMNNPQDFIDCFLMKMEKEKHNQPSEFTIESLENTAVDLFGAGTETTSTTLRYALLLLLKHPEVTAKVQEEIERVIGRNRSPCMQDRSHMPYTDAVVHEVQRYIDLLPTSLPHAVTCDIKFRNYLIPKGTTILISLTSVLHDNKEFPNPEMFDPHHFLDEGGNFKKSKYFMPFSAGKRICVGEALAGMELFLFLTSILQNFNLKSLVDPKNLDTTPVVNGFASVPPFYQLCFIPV
Sequence of Cytochrome P450 3A4 (Homo sapiens) (P08684 whole entry, looked up): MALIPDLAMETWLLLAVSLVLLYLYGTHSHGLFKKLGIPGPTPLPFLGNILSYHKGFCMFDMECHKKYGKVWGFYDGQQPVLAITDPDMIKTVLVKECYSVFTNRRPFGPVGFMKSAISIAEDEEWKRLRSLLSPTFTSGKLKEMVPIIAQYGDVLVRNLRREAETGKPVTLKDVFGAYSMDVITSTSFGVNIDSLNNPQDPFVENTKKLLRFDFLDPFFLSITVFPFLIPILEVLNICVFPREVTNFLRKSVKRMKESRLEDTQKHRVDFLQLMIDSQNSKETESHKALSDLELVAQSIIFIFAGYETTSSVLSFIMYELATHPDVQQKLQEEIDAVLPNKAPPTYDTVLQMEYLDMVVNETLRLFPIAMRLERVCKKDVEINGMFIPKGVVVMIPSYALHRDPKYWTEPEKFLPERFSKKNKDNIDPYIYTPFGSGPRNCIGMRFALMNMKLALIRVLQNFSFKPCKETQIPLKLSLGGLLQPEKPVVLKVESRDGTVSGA
Sequence of Cytochrome P450 2C19 (Homo sapiens) (P33261 whole entry, looked up): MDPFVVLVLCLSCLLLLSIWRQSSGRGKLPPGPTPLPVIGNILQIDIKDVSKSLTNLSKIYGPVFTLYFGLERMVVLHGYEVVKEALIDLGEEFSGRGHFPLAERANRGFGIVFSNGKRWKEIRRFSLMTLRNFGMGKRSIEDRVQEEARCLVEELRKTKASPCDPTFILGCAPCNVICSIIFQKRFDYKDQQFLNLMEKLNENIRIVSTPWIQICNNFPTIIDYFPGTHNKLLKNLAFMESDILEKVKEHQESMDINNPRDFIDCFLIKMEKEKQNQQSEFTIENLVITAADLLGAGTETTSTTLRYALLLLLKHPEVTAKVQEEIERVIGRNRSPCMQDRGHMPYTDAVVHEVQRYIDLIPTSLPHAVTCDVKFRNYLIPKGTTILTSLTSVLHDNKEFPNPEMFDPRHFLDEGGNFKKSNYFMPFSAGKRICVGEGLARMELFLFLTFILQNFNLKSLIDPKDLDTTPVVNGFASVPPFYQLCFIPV
Sequence of Cytochrome P450 1A2 (Homo sapiens) (P05177 whole entry, looked up): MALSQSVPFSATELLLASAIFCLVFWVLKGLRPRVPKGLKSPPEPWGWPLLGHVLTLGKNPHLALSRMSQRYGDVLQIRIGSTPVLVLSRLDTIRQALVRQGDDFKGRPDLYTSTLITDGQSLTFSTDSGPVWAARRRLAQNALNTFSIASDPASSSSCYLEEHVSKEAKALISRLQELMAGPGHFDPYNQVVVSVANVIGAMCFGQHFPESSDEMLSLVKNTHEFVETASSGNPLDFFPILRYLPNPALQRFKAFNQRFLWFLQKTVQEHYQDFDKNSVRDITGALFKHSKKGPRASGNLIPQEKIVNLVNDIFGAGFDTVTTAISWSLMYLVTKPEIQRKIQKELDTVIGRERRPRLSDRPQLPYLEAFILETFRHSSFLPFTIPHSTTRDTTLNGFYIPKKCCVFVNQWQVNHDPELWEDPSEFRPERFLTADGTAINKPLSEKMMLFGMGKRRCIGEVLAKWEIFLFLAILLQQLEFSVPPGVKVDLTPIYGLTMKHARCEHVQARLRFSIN

C=C(C)C(=O)OCCN(CC)CC
inactive: Potency [1] | Potency [2] | Potency [3] | Potency [4] | Potency [5]

C[Si](C)(C)C
inactive: Potency [1] | Potency [2] | Potency [3] | Potency [4] | Potency [5]

CCOc1cc(NC(C)=O)ccc1C(=O)OC
inactive: Potency [1] | Potency [2] | Potency [3] | Potency [4] | Potency [5]

CCOC(=O)c1ccc(OC(=O)CCCCCN=C(N)N)cc1
active: Potency [1] 0.309 µM
inactive: Potency [2] | Potency [3] | Potency [4] | Potency [5]

C[C@@H](Oc1ccc(CNC(=O)c2cccnc2Oc2ccc3c(c2)OCO3)c(F)c1)C(=O)O
inactive: Potency [1] | Potency [2] | Potency [6] | Potency [4]

COc1cc2c(cc1OC)C(=O)CC2
inactive: Potency [1] | Potency [2] | Potency [3] | Potency [4] | Potency [5]

CCC(C=O)CC
inactive: Potency [1] | Potency [2] | Potency [3] | Potency [4] | Potency [5]

BrCc1cccc(Oc2ccccc2)c1
inactive: Potency [4] | Potency [5]
active: Potency [1] 35.6 µM | Potency [2] 7.96 µM | Potency [3] 79.6 µM

C[Si](C)=O
inactive: activity change, negative = inhibition [1] -1.51% [at 10.5 µM] | activity change, negative = inhibition [2] -11.8% [at 10.5 µM] | activity change, negative = inhibition [3] -9.3% [at 10.5 µM] | activity change, negative = inhibition [4] 1.17% [at 6.97 µM] | activity change, negative = inhibition [5] -1.04% [at 10.5 µM]

O=C(OCC(O)CO)c1ccccc1Nc1ccnc2c(C(F)(F)F)cccc12 (centres undefined)
inactive: Potency [4]
active: Potency [1] 30.9 µM | Potency [2] 0.347 µM | Potency [3] 9.77 µM

O=C(c1ccc(O)cc1)c1ccc(O)c(O)c1O
inactive: Potency [3] | Potency [4]
active: Potency [1] 40.1 µM | Potency [2] 40.1 µM

O=Cc1ccc(Cl)c(Cl)c1
inactive: Potency [1] | Potency [2] | Potency [3] | Potency [4] | Potency [5]

Nc1ccc2cc(S(=O)(=O)O)cc(O)c2c1
inactive: Potency [4] | Potency [5]
active: Potency [1] 44.5 µM | Potency [2] 22.3 µM | Potency [3] 35.4 µM

O=C1c2ccccc2C(=O)c2cc(S(=O)(=O)O)ccc21
inactive: Potency [4] | Potency [5]
active: Potency [1] 40.1 µM | Potency [2] 31.8 µM | Potency [3] 12.7 µM

CC(C)C[C@H](NC(=O)CNC(=O)[C@H](Cc1ccc(O)cc1)NC(=O)[C@H](CO)NC(=O)[C@H](Cc1c[nH]c2ccccc12)NC(=O)[C@H](Cc1cnc[nH]1)NC(=O)[C@@H]1CCC(=O)N1)C(=O)N[C@@H](CCCN=C(N)N)C(=O)N1CCC[C@H]1C(=O)NCC(N)=O (stereo in doubt)
inactive: Potency [1] | Potency [2] | Potency [3] | Potency [4]

CC(S)C(=O)NCC(=O)O (centres undefined)
inactive: Potency [1] | Potency [2] | Potency [3] | Potency [4] | Potency [5]

CCCCCCCCOS(=O)(=O)O
active: Potency [2] 71 µM | Potency [3] 28.3 µM
inactive: Potency [1] | Potency [4] | Potency [5]

BrCCCCCBr
inactive: Potency [1] | Potency [2] | Potency [3] | Potency [4] | Potency [5]

CCc1ccc(C=O)cc1
inactive: Potency [1] | Potency [2] | Potency [3] | Potency [4] | Potency [5]

CC(=O)Nc1cccc(C)c1
inactive: Potency [1] | Potency [3] | Potency [4] | Potency [5]
active: Potency [2] 71.3 µM

CCCCCCOC(=O)CC
inactive: Potency [1] | Potency [2] | Potency [3] | Potency [4] | Potency [5]

ClCCCl
inactive: Potency [1] | Potency [2] | Potency [3] | Potency [4] | Potency [5]

On1nnc2ccccc21
inactive: Potency [2] | Potency [3] | Potency [4] | Potency [5]
active: Potency [1] 35.6 µM

COc1ccc2nc(SCc3ncc(C)c(OC)c3C)[nH]c2c1
inactive: Potency [4]
active: Potency [1] 27.5 µM | Potency [2] 2.19 µM | Potency [3] 13.8 µM

Cc1cc(Cl)c(C)cc1Cl
inactive: Potency [1] | Potency [2] | Potency [3] | Potency [4] | Potency [5]

CC/C=C\CC1=C(C)CCC1=O
inactive: Potency [1] | Potency [3] | Potency [4] | Potency [5]
active: Potency [2] 63.3 µM

CC(C)=CCOC(=O)c1ccccc1
inactive: Potency [1] | Potency [2] | Potency [3] | Potency [4] | Potency [5]

CC(=C(CCOC(=O)C(C)C)SSC(CCOC(=O)C(C)C)=C(C)N(C=O)Cc1cnc(C)nc1N)N(C=O)Cc1cnc(C)nc1N
inactive: Potency [1] | Potency [2] | Potency [3] | Potency [4]

CC1(CO)CN(c2ccccc2)NC1=O (centres undefined)
inactive: Potency [4]
active: Potency [1] 28.3 µM | Potency [2] 20 µM | Potency [3] 25.2 µM | Potency [5] 31.7 µM

COCCOCCOCCOCCOCCO
inactive: Potency [1] | Potency [2] | Potency [3] | Potency [4] | Potency [5]

CCCCCCCCCCCCCC
inactive: Potency [1] | Potency [2] | Potency [3] | Potency [4] | Potency [5]

Cc1cccc(OCC(O)CNC(C)(C)C)c1C (centres undefined)
inactive: Potency [2] | Potency [3] | Potency [4] | Potency [5]
active: Potency [1] 13.8 µM
